Measured values from PubChem BioAssay (NCATS).
Inconclusive results are not listed. Calls follow the shape of the dose curve; as a rule, active = well fitted curve in either direction with a large enough effect (not every such curve was filed as active); inconclusive = small, poorly fitted or top-dose-only effect, or another doubt; inactive = flat fitted curve, though single readings scatter.

Test: AP1 Signaling Pathway (AID 357)
Details: ME-180 (cervical carcinoma) AP-1-bla reporter, EGF-induced, beta-lactamase ratio, 5 h; at 17.2 µM (top of the series) unless noted
Method in brief: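 Cells are seeded overnight, exposed to compound titrations and an EC50 level of EGF for 5 hours at 37 °C, then loaded with CCF4 dye for 2.5 hours. Beta-lactamase activity under the AP-1 element is read as a blue/green ratio.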
% is scaled to controls: 0 for no effect and ±100 for the full control effect.

Activity change, negative = inhibition, inactive:
CCOC(=O)C1/C(=N\O)CC(C)(O)C(C(=O)OCC)C1c1ccc(N(C)C)cc1 (stereo not given) 6.52%, CN1CCN(Cc2c(O)ccc3c(-c4ccccc4)cc(=O)oc23)CC1 -11.8%, N#CC1(c2ccccc2)CCC(=NO)CC1 (stereo not given) -5.72%, CC1(C)NC(=O)N(CC(O)COc2ccccc2C(=O)Nc2ccccc2)C1=O (stereo not given) -6.46%, COc1ccccc1C1/C(=C(/O)c2cnn(-c3ccccc3)c2C)C(=O)C(=O)N1CCN(C)C (stereo not given) -7.05%, O=c1[nH]c(-c2ccccn2)nc2ccccc12 -2.38%, CCOC(=O)C1=C(C)N=C2SC(C)C(=O)N2C1c1ccc(OC(C)=O)c(OC)c1 (stereo not given) -14.1%, C=CCc1c(C)nc(SCCC)[nH]c1=O 2.81%, Cc1sccc1C1C(C#N)=C(N)SC(N)=C1C#N -12.4%, COCc1[nH]nc2c1C(c1cccc(OC)c1)C(C#N)=C(N)O2 (stereo not given) -19.1%, COc1ccc(N2CCN(c3nc4c(c(=O)[nH]c(=O)n4C)n3CCCc3ccccc3)CC2)cc1 22%, CN/C(=C/[N+](=O)[O-])NCCSCc1ccc(CN(C)C)o1 -15.4%, Cc1cc(C)nc(NC2=NCC(=O)N2c2cccc(Cl)c2)n1 3.62%, CN1c2ccccc2N(C)C1c1c(O)ccc2ccccc12 -1.37%, CCOC(=O)CNC(=O)CCCCCC(=O)NCC(=O)OCC 7.11%, CCc1[nH]c(=O)c(C#N)c2c1CSC(C)(C)C2 5.95%, Cc1ccc(C(=O)NCC(C)(C)O)cc1 9.77%, O=S(=O)(N[C@@H]1C[C@H]2CC[C@@H]1C2)c1cccs1 -5.92%, CCOc1cccc(NC(=O)C2CC(=O)NC(=Nc3ccccc3)S2)c1 (stereo not given) -5.62%, COc1ccc(C2=Nn3c(nnc3-c3cccnc3)SC2)cc1OC -11.2%, COc1ccc2nc(SCC(=O)O)nc(C)c2c1 5.08%, C=CCn1cnc2c(c1=O)c1nc3ccccc3nc1n2-c1ccc(Cl)cc1 8.09%, COc1cccc(Cn2c(OCC3CCCO3)nc3c2c(=O)n(C)c(=O)n3C)c1 (stereo not given) -4.44%, Cc1ccc(C(=O)C2=C(O)C(=O)N(c3ncccn3)C2c2ccc(Cl)cc2)o1 (stereo not given) -14%, CCOc1cccc(N2C(=O)CC(N(CCc3ccc(OC)c(OC)c3)C(=O)CC)C2=O)c1 (stereo not given) -28.7%, Cn1c(=O)n(CC(=O)Nc2ccccc2)c2ccccc21 -5.57%, CC(O)c1n(C)c(Cl)c[n+]1C (stereo not given) 0.68%, O=C(CN1C2=NCCN2c2ccccc21)N1CCOCC1 5.86%, CCOC(=O)c1ccc(NC(=O)Cn2nnc3ccccc32)cc1 -12.4%, COCCNc1oc(-c2ccc(Cl)cc2)nc1C#N -8.7%, COC(=O)C(NC(=O)c1ccco1)(Nc1nc(C)cs1)C(F)(F)F (stereo not given) -3.01%, COc1ccccc1Cn1c2nc3ccccc3nc2c2c(=O)n(CC(C)C)cnc21 -14.3%, C=C1C2(C(=O)Nc3nccs3)CCC(C2)C1(C)C (stereo not given) -7.92%, Clc1ccccc1-c1nn2c(-c3ccccn3)nnc2s1 -2.63%, COc1ccc(C(=O)OC(C)CN2CCN(C)CC2)cc1OC (stereo not given) 4.78%, Cc1cc(O)ccc1-c1cnc2ccccc2n1 5.77%, N#C/C(C(=O)N1CCCCC1)=C1\Nc2ccccc2S1 -15%, CC1(C)CC(=O)C(C=N)=C(O)C1 -5.44%, O=C(CN1CCc2[nH]c3ccccc3c2C1)N1CCCCC1 -7.36%, O=S(=O)(c1ccccc1)N(CC(O)CN1CCCCC1)c1ccccc1 (stereo not given) -4.48%
